Experimental data taken from PubChem BioAssay.
Several values for one entry are separate records, joined by “and”; a condition that tells them apart may be missing. Equal values may be shown once. More than one record can exist for a structure, and the calls need not agree. Activity calls are given as the source filed them.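 Rule for the calls, unless noted: active = thallium flux through the channel raised or lowered by more than 3 SD from vehicle-only wells, actives on both sides; inactive = the rest.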

Experiments:
[1] = Wnt pathway potentiators raising nuclear beta-catenin – imaging, WNT3A-conditioned medium, mouse C2C12, NPC library, primary screen (AID 1117326; in the data active = nuclear beta-catenin stimulation mostly above about 4.2%, no sharp cut-off; inactive = mostly below about 10%); details: stronger effect = higher value
[2] = stimulators of insulin release from INS-1E, primary screen, cell-based, 5 mM glucose, NPC library (AID 1117329;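 active = compound raises insulin release from rat beta cells at 5 mM glucose, no numeric limit stated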); details: rat INS-1E insulin secretion, at 10 µM, stronger effect = higher value
[3] = growth inhibition of GSK3B-pretreated HCT116 cells – cell-based, CellTiter-Glo, 0.2 to 20 µM (AID 1117336;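 active = compounds lowering colon cancer cell viability after pretreatment blocking the GSK3B kinase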); details: HCT116 viability after GSK3B inhibitor, at 20 µM, stronger effect = higher value
[4] = inhibition of endothelial tube formation, primary screen, imaging, VEGF stimulated, CD31 staining, tube area, NPC library (AID 1117340;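 active = compound that reduces growth-factor-driven endothelial tube area in a mixed cell culture, no cutoff stated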); details: VEGF-stimulated ADSC/ECFC co-culture, at 10 µM, stronger effect = higher value
[5] = GLP1 release stimulators, primary, NCI-H716, NPC library (AID 1117341;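 active = compound raises GLP1 secretion from the human gut endocrine cells, with no numeric limit stated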); details: NCI-H716 cells, at 10 µM, stronger effect = higher value
[6] = HCT116 colon cancer cell growth inhibition, primary screen, CellTiter-Glo luminescence, NPC library (AID 1117342;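 active = compounds that lower survival of HCT116 colon cancer cells in the luminescence readout, no numeric limit stated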); details: at 20 µM (top of the series)
[7] = reduced SW480 viability measured with CellTiter-Glo, NPC library, primary (AID 1117343;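 active = compounds that lower viability of the colon cancer cells in the luminescence readout, with no numeric limit stated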); details: CellTiter-Glo luminescence; at 20 µM (top of the series)
[8] = NPC library primary testing for decreased DLD-1 cell viability via CellTiter-Glo (AID 1117346;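 active = compounds that lower survival of DLD-1 colon cancer cells in the luminescence readout, no cutoff given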); details: DLD-1 viability, CellTiter-Glo luminescence; at 20 µM (top of the series)
[9] = target: 6-phosphogluconate dehydrogenase, decarboxylating (Homo sapiens) (UniProt P52209); assay: inhibition of human phosphogluconate dehydrogenase – biochemical, recombinant enzyme, NADPH absorbance, primary screen (AID 1159550;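 active = at least 20% inhibition of 6-phosphogluconate dehydrogenase activity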); details: recombinant 6PGD, NADPH absorbance 341 nm; at 10 µM; stronger effect = higher value
Chain of 6-phosphogluconate dehydrogenase, decarboxylating (Homo sapiens) (P52209 whole entry, looked up): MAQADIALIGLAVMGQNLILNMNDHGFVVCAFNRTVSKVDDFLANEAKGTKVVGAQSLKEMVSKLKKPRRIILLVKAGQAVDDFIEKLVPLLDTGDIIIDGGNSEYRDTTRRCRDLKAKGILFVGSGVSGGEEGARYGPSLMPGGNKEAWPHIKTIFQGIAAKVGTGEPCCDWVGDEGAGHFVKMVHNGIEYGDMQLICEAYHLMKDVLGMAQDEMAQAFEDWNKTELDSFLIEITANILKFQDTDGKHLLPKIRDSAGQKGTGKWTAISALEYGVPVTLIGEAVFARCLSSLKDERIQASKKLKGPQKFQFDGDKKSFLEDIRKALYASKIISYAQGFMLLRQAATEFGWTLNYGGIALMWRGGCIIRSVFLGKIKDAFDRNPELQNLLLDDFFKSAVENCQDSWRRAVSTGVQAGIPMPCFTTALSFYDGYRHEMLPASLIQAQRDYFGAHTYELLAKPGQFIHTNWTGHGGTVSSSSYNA

[10] = EMT-state selective cytotoxicity in co-culture – imaging, PC-3E GFP, TEM4-18 mCherry, primary screen (AID 1345086;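 active = compounds killing one labelled cell type while sparing the other, by normalised counts and ratio limits, not self-fluorescent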;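 for all read-outs here: cells exposed to compound for 72 h before imaging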;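 for red/green cell ratio (normalised): normalised mesenchymal count divided by normalised epithelial count so high means epithelial killing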); details: PC-3E GFP / TEM4-18 mCherry co-culture, imaging cell counts, at 1 µM; for red/green cell ratio (normalised): actives lie on both sides, counts scaled to control wells, 1 = unselective
[11] = MELAS cybrid and Rieske KO viability enhancers – cell-based, MELAS cybrids, Rieske KO mouse fibroblasts, CellTiter-Glo, primary screen (AID 1508586;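 active = mean z-score across replicates of 1.96 or higher in either the MELAS or the Rieske mutant cell line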;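 note: z relative to plate mean and SD of compound and empty wells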); details: low glucose
[12] = target: NAD(+) hydrolase SARM1 (Homo sapiens) (UniProt Q6SZW1); assay: blocking NAD cleavage by SARM1 SAM-TIR – cell lysate, NAD-Glo luminescence (AID 1508614;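 active = compound whose remaining NAD level is above about 45 nM, limit read from the data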;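 note: higher remaining NAD means stronger inhibition of SARM1 NADase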); details: SAM-TIR HEK293T lysate NADase, at 1 µM, stronger effect = higher value
Chain of NAD(+) hydrolase SARM1 (Homo sapiens) (Q6SZW1 whole entry, looked up, the tested form may be a part): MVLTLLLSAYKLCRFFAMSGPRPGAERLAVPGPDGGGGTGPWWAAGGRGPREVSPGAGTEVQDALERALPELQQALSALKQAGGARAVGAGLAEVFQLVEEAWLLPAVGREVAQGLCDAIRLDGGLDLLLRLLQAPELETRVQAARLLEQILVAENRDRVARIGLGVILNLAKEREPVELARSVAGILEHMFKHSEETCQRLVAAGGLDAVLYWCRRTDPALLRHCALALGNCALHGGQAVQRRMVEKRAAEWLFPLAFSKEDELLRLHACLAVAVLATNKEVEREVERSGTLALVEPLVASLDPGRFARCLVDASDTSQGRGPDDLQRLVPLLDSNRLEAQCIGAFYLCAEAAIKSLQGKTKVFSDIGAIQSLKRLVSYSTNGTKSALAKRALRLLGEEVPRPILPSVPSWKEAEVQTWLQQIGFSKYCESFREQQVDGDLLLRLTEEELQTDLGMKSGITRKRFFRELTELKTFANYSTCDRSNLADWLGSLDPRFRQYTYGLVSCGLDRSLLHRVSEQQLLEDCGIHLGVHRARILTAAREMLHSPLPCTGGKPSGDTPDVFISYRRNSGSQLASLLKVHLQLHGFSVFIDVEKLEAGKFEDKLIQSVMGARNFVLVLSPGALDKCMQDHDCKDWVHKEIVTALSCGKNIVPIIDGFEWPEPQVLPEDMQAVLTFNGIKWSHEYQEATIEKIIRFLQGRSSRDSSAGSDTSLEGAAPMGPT

[13] = target: Mitogen-activated protein kinase 7 (Homo sapiens) (UniProt Q13164); assay: Gal4-ERK5 driven luciferase induction – cell-based, HTS, primary screen (AID 1508626;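 active = luciferase signal above three times the same-plate solvent-only control wells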;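 note: luciferase driven by Gal4-ERK5 fusion binding five Gal4 sites before minimal TATA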); details: HeLa Gal4-ERK5 transactivation, 18 h, at 5 µM, stronger effect = higher value
Chain of Mitogen-activated protein kinase 7 (Homo sapiens) (Q13164 whole entry, looked up, the tested form may be a part): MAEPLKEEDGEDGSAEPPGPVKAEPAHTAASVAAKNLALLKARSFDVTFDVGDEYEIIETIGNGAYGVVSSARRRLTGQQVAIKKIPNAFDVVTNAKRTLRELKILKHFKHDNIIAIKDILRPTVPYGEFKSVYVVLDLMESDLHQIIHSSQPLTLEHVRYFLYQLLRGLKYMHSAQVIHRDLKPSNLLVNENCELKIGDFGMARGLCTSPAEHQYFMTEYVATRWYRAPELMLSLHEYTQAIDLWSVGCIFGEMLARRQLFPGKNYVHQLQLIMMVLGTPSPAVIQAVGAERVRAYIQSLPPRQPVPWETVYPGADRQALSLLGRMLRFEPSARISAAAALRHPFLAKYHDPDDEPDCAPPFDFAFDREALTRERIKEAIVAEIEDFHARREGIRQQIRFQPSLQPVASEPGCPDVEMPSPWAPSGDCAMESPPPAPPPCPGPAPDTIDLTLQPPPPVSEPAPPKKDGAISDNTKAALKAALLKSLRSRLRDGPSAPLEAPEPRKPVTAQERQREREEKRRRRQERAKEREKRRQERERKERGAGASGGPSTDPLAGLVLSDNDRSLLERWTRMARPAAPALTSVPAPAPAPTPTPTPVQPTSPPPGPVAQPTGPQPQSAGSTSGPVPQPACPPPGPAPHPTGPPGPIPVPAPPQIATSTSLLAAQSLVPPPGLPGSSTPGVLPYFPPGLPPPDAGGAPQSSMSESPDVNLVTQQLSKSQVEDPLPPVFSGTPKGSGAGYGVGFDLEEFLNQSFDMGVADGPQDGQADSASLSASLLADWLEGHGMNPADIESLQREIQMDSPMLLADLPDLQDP

F380Y = assay: BK channel mutant inhibitors and activators – cell-based, U2OS BacMam, thallium flux, beta subunits, selectivity assay, profiling panel (AID 1259406); details: U2OS BacMam BK variants, at 30 µM;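 note: initial slope of Thallos dye fluorescence rise after thallium is added; log ratio against the mean of 0.3% DMSO vehicle wells on the same plate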
F380Y/beta2Delta = assay: as above; details: U2OS BacMam BK variants, at 30 µM
[14] = target: Calcium-activated potassium channel subunit alpha-1 (Homo sapiens) + Leucine-rich repeat-containing protein 26 (Homo sapiens) (UniProt Q12791+Q2I0M4); assay: as above; details: U2OS BacMam BK variants, F380Y/Slo1WT/gamma1, at 30 µM
Chain of Calcium-activated potassium channel subunit alpha-1 (Homo sapiens) + Leucine-rich repeat-containing protein 26 (Homo sapiens) (Q2I0M4 whole entry, looked up, one chain of several): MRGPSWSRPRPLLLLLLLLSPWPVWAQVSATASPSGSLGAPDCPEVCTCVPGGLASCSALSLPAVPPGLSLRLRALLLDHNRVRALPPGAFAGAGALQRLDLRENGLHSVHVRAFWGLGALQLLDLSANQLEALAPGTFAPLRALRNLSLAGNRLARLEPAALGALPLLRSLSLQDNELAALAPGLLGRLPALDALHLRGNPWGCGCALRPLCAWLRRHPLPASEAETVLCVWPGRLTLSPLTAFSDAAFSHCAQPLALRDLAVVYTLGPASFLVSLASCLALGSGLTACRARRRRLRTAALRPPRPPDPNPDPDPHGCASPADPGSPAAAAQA

R275C = assay: as above; details: U2OS BacMam BK variants, at 30 µM
R275C/beta1 = assay: as above; details: U2OS BacMam BK variants, at 30 µM
R275C/beta2Delta = assay: as above; details: U2OS BacMam BK variants, at 30 µM
[15] = viability loss with induced miR-34 in A549 – imaging, A549 dox-inducible miR-34, nuclei and caspase counts, primary screen (AID 1347080;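 active = compounds whose cell count with miR-34 switched on is under 0.7 times the count with it off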); details: A549 miR-34 inducible, Hoechst nuclei count, 48 h
[16] = measured here: epithelial PC-3E GFP cell survival
[17] = measured here: mesenchymal TEM4-18 mCherry cell survival
[18] = MELAS cybrid survival, CellTiter-Glo 48 h, stronger effect = higher value
[19] = Rieske KO mouse fibroblast survival, CellTiter-Glo 72 h
[20] = stronger effect = lower value, cell number ratio, induced over uninduced
[21] = measured here: relative caspase fold change +Dox/-Dox
[22] = measured here: total cells with miR-34 induction, stronger effect = lower value
[23] = measured here: total cells without miR-34 induction

Cc1cccc(Nc2ccccc2C(=O)O)c1C
nuclear beta-catenin stimulation ([1]; at 10 µM): 0.8% (inactive) | nuclear beta-catenin stimulation ([1]; stimulation, at 2 µM): 0.4% | insulin secretion stimulation [2]: -1.6% (inactive) | viability decrease [3]: -0.3% (inactive) | tube area decrease [4]: 18% (inactive) | GLP1 secretion stimulation [5]: -0.1% (inactive) | inhibition of viability [6]: -21% (inactive) | viability decrease (inhibition) [7]: 29.6% (inactive) | viability decrease (inhibition) [8]: 2.25% (inactive) | inhibition [9]: 17.3% (inactive) | red/green cell ratio (normalised) [10]: 0.92 (inactive) | normalised cell number [10, 16]: 1.18 | normalised cell number [10, 17]: 1.08 | z-score [11, 18]: -0.21 (inactive) and 0.386 (inactive) and -0.378 (inactive) | z-score [11, 19]: -0.308 and -0.333 and -1.12 | remaining NAD [12]: 10 nM (inactive) | luciferase signal [13]: 232 AU (inactive) | log fold change Tl+ flux (F380Y): 0.0635 (inactive) | log fold change Tl+ flux (F380Y/beta2Delta): 0.111 (active) | log fold change Tl+ flux [14]: 0.101 (active) | log fold change Tl+ flux (R275C): 0.009 (inactive) | log fold change Tl+ flux (R275C/beta1): 0.182 (active) | log fold change Tl+ flux (R275C/beta2Delta): 0.117 (active)

CCCCCCCCCCC[C@@H](C[C@@H]1OC(=O)[C@H]1CCCCCC)OC(=O)[C@H](CC(C)C)NC=O
nuclear beta-catenin stimulation ([1]; at 10 µM): 2.8% (inactive) | nuclear beta-catenin stimulation ([1]; stimulation, at 2 µM): 4.5% | insulin secretion stimulation [2]: -1.7% (inactive) | viability decrease [3]: 42.4% (inactive) | tube area decrease [4]: 102% (active) | GLP1 secretion stimulation [5]: 0.9% (inactive) | inhibition of viability [6]: 32.5% (inactive) | viability decrease (inhibition) [7]: 107% (active) | viability decrease (inhibition) [8]: 79.1% (active) | inhibition [9]: -8.26% (inactive) | fold change [15, 20]: 0.867 (inactive) | fold change [15, 21]: 2.26 | cell count [15, 22]: 7850 | cell count [15, 23]: 9060 | remaining NAD [12]: 10 nM (inactive) | luciferase signal [13]: 48 AU (inactive) | log fold change Tl+ flux (F380Y): 0.0597 (inactive) | log fold change Tl+ flux (F380Y/beta2Delta): 0.0435 (inactive) | log fold change Tl+ flux [14]: 0.0135 (inactive) | log fold change Tl+ flux (R275C): -0.0306 (inactive) | log fold change Tl+ flux (R275C/beta1): -0.0228 (inactive) | log fold change Tl+ flux (R275C/beta2Delta): -0.0121 (inactive)

CC(C)C1CCC(C(=O)N[C@H](Cc2ccccc2)C(=O)O)CC1 (some centres not stated)
nuclear beta-catenin stimulation ([1]; at 10 µM): -0.5% (inactive) | nuclear beta-catenin stimulation ([1]; stimulation, at 2 µM): 0.2% | insulin secretion stimulation [2]: 49.4% (active) | viability decrease [3]: -22.6% (inactive) | tube area decrease [4]: -2.3% (inactive) | GLP1 secretion stimulation [5]: 2.1% (inactive) | inhibition of viability [6]: -6.47% (inactive) | viability decrease (inhibition) [7]: 1% (inactive) | viability decrease (inhibition) [8]: -23.8% (inactive) | inhibition [9]: 0.904% (inactive) | fold change [15, 20]: 0.871 (inactive) | fold change [15, 21]: 1.37 | cell count [15, 22]: 8810 | cell count [15, 23]: 10100 | z-score [11, 18]: -0.215 (inactive) and -1.18 (inactive) | z-score [11, 19]: -0.618 and -0.816 | remaining NAD [12]: 10 nM (inactive) | luciferase signal [13]: 80 AU (inactive) | log fold change Tl+ flux (F380Y): -0.00809 (inactive) | log fold change Tl+ flux (F380Y/beta2Delta): 0.0541 (inactive) | log fold change Tl+ flux [14]: 0.0401 (inactive) | log fold change Tl+ flux (R275C): -0.00833 (inactive) | log fold change Tl+ flux (R275C/beta1): 0.0383 (inactive) | log fold change Tl+ flux (R275C/beta2Delta): 0.0438 (inactive)

C[C@@H]1O[C@@H](OC[C@H]2O[C@@H](Oc3c(-c4ccc(O)c(O)c4)oc4cc(O)cc(O)c4c3=O)[C@H](O)[C@@H](O)[C@@H]2O)[C@H](O)[C@H](O)[C@H]1O
nuclear beta-catenin stimulation ([1]; at 10 µM): 0% (inactive) | nuclear beta-catenin stimulation ([1]; stimulation, at 2 µM): 1.9% | insulin secretion stimulation [2]: 0.6% (inactive) | viability decrease [3]: 56% (active) | tube area decrease [4]: 4.5% (inactive) | GLP1 secretion stimulation [5]: -1.2% (inactive) | inhibition of viability [6]: 70.9% (active) | viability decrease (inhibition) [7]: 59.4% (active) | viability decrease (inhibition) [8]: 44.7% (inactive) | inhibition [9]: 4.58% (inactive) | remaining NAD [12]: 10 nM (inactive) | log fold change Tl+ flux (F380Y): -0.0319 (inactive) | log fold change Tl+ flux (F380Y/beta2Delta): 0.0273 (inactive) | log fold change Tl+ flux [14]: -0.026 (inactive) | log fold change Tl+ flux (R275C): 0.0426 (inactive) | log fold change Tl+ flux (R275C/beta1): -0.0081 (inactive) | log fold change Tl+ flux (R275C/beta2Delta): 0.00535 (inactive)

CN(C)c1ccc(O)c2c1C[C@H]1C[C@H]3[C@H](N(C)C)C(=O)C(C(N)=O)=C(O)[C@@]3(O)C(=O)C1=C2O
nuclear beta-catenin stimulation ([1]; at 10 µM): 3.7% (inactive) | nuclear beta-catenin stimulation ([1]; stimulation, at 2 µM): 6.6% | insulin secretion stimulation [2]: 1.5% (inactive) | viability decrease [3]: -31.1% (inactive) | tube area decrease [4]: 6.7% (inactive) | GLP1 secretion stimulation [5]: -1.4% (inactive) | inhibition of viability [6]: 17.9% (inactive) | viability decrease (inhibition) [7]: 65.6% (active) | viability decrease (inhibition) [8]: 74.4% (active) | inhibition [9]: -17.9% (inactive) | red/green cell ratio (normalised) [10]: 1.2 (inactive) | normalised cell number [10, 16]: 0.99 | normalised cell number [10, 17]: 1.19 | fold change [15, 20]: 1.15 (inactive) and 0.819 (inactive) and 0.689 (active) | fold change [15, 21]: 0.974 and 2.86 and 1.89 | cell count [15, 22]: 2650 and 5110 and 3260 | cell count [15, 23]: 2300 and 6240 and 4740 | z-score [11, 18]: -2.76 (inactive) and 0.283 (inactive) | z-score [11, 19]: -3.81 and -1.93 | remaining NAD [12]: 10 nM (inactive) | luciferase signal [13]: 52 AU (inactive) | log fold change Tl+ flux (F380Y): -0.0263 (inactive) | log fold change Tl+ flux (F380Y/beta2Delta): 0.045 (inactive) | log fold change Tl+ flux [14]: 0.0283 (inactive) | log fold change Tl+ flux (R275C): -0.0348 (inactive) | log fold change Tl+ flux (R275C/beta1): -0.00562 (inactive) | log fold change Tl+ flux (R275C/beta2Delta): -0.0532 (inactive)

Cc1ccc(O)c([C@H](CCN(C(C)C)C(C)C)c2ccccc2)c1
nuclear beta-catenin stimulation ([1]; at 10 µM): 0.8% (inactive) | nuclear beta-catenin stimulation ([1]; stimulation, at 2 µM): 3.5% | insulin secretion stimulation [2]: 30.8% (active) | viability decrease [3]: 35.6% (inactive) | tube area decrease [4]: -14% (inactive) | GLP1 secretion stimulation [5]: 8.3% (inactive) | inhibition of viability [6]: 44.4% (inactive) | viability decrease (inhibition) [7]: 69.7% (active) | viability decrease (inhibition) [8]: -2.4% (inactive) | inhibition [9]: -2.71% (inactive) | z-score [11, 18]: -0.175 (inactive) | z-score [11, 19]: 0.484 | luciferase signal [13]: 64 AU (inactive) | log fold change Tl+ flux (F380Y): 0.149 (active) | log fold change Tl+ flux (F380Y/beta2Delta): 0.0454 (inactive) | log fold change Tl+ flux [14]: 0.0595 (inactive) | log fold change Tl+ flux (R275C): -0.0487 (inactive) | log fold change Tl+ flux (R275C/beta1): 0.03 (inactive) | log fold change Tl+ flux (R275C/beta2Delta): 0.0798 (inactive)

COc1ccc([C@@H]2Sc3ccccc3N(CCN(C)C)C(=O)[C@@H]2OC(C)=O)cc1
nuclear beta-catenin stimulation ([1]; at 10 µM): 0.5% (inactive) | nuclear beta-catenin stimulation ([1]; stimulation, at 2 µM): -0.4% | insulin secretion stimulation [2]: 1.15% (inactive) | viability decrease [3]: 17% (inactive) | tube area decrease [4]: -3.8% (inactive) | GLP1 secretion stimulation [5]: 2.5% (inactive) | inhibition of viability [6]: 32.9% (inactive) | viability decrease (inhibition) [7]: 47.4% (inactive) | viability decrease (inhibition) [8]: 32.3% (inactive) | inhibition [9]: -12.8% (inactive) | z-score [11, 18]: 0.628 (inactive) and 0.162 (inactive) | z-score [11, 19]: -0.0359 and -0.282 | remaining NAD [12]: 10 nM (inactive) | luciferase signal [13]: 68 AU (inactive) | log fold change Tl+ flux (F380Y): 0.0589 (inactive) | log fold change Tl+ flux (F380Y/beta2Delta): -0.00376 (inactive) | log fold change Tl+ flux [14]: 0.0123 (inactive) | log fold change Tl+ flux (R275C): -0.0404 (inactive) | log fold change Tl+ flux (R275C/beta1): 0.0836 (inactive) | log fold change Tl+ flux (R275C/beta2Delta): 0.0243 (inactive)
